LmPK inhibitor: inhibitors of Leishmania mexicana pyruvate kinase. Q27686. purified LmPK, Kinase-Glo ATP luminescence, 1 h. Potency, µM (doses to about 57.5 µM), usual class: inhibitors. actives 0.37% (n = 290,000)
Target sequence (Q27686 whole entry, looked up): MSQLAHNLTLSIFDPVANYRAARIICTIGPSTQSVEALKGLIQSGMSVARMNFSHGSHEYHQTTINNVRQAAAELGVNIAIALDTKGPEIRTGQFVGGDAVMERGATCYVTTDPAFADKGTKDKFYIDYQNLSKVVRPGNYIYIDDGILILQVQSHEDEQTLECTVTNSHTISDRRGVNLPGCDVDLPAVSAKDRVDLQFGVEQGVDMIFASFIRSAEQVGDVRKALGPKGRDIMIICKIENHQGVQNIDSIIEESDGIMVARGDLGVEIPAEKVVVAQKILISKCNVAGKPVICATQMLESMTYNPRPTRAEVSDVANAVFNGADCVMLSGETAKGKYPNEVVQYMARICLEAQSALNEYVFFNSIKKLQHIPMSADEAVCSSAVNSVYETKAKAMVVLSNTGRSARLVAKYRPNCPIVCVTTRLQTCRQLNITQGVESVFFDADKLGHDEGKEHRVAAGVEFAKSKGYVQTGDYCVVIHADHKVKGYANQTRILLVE
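qHTS format; LmPK 0.1 nM; substrates PEP 0.5 mM and ADP 0.1 mM. One-hour room-temperature incubation, then coupled luciferase luminescence; 0.5 nM enzyme wells mark activation.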
TbPYK inhibitor: blocks Trypanosoma brucei pyruvate kinase | AID 624173 | actives 0.12% (n = 410,000) | Q57TT1 | Potency, µM (titrated, usually from 76.8 µM), most hits filed as inhibitors | TbPYK enzyme, Kinase-Glo Plus ATP luminescence, 45 min; note: nearly all actives have a fitted effect of over 50% in size
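Readout: single end-point luminescence (Kinase-Glo Plus, 10 min). Reaction conditions were TbPYK/substrate plus 130 uM ADP, 45 min at RT, pH 7.2 TEA buffer. No-enzyme wells served as controls, and data were normalized before concentration-response fitting.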
RE007 growth inh: less growth of the S. pombe RE007 Vpr strain; S. pombe RE007 Vpr strain, BacTiter-Glo ATP luminescence, 24 h; Potency, µM (doses to about 92.2 µM), usual class: inhibitors; actives 0.21% (n = 360,000); active = well fitted falling curve with a large enough effect; inconclusive = small, poorly fitted or top-dose-only effect; inactive = no such curve, though single readings can be large or run the other way; note: nearly all actives have a fitted effect of over 50% in size
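Fission yeast RE007 carrying one integrated HIV-1 vpr copy, seeded at OD 0.01 in PMG+AL medium with 23 nL pinned compound. Grown 24 h at 30 degrees; viability read by BacTiter-Glo luminescence after 5 min.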
Giardia FBPA inh: inhibitors of Giardia lamblia fructose-1,6-bisphosphate aldolase | A8B2U2 | purified Giardia FBPA | Potency, µM (highest dose often 59.6 µM), usual class: inhibitors | actives 0.71% (n = 290,000); note: nearly all actives have a fitted effect of over 55% in size
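Giardia FBPA (40 nM reagent) was preincubated 10 min at RT with compound (up to 57.5 uM final), then substrate plus GAPDH/TPI/NAD/arsenate coupling system with diaphorase/resazurin was added; resorufin fluorescence (525/598 nm) was read after 20 min.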
Hits are given with their value; [ ] = dose if it differs, or a comment. Shown are actives, neighbours in structure and some others; about 0.95% of the full set was active somewhere. Unless noted, calls come from the whole dose curve; as a rule, active = well fitted curve in the direction sought with a large enough effect; inconclusive = small, poorly fitted or top-dose-only effect, or another doubt; inactive = no such curve, though single readings can be large; an effect the other way counts as inactive or inconclusive.

For COc1ccc(NC(=O)CCl)cn1 the results were LmPK inhibitor inactive and Giardia FBPA inh 2.8µM.
O=C(NC(=S)Nc1ccccc1N1CCCCC1)c1ccco1 was read as LmPK inhibitor inactive, TbPYK inhibitor inactive, RE007 growth inh inactive and Giardia FBPA inh inactive.
Cn1c(=O)c(C(=O)NNC(=O)c2ccc(Br)cc2)c(O)c2ccccc21 was read as LmPK inhibitor inactive, TbPYK inhibitor inactive, RE007 growth inh 28µM and Giardia FBPA inh inactive.
CCOC(=O)c1cc(-c2ccc(C)cc2)n(CC(=O)Nc2ccc(OC)c(Cl)c2)c1C was read as TbPYK inhibitor inactive.
COc1cccc(C(=O)CCN[C@@H](C)[C@H](O)c2ccccc2)c1 was read as TbPYK inhibitor inactive.
CCCCCCOc1ccc(N2C(=O)CC(N3CCC(C(=O)OCC)CC3)C2=O)cc1 (stereo not given) was read as LmPK inhibitor inactive, TbPYK inhibitor inactive, RE007 growth inh inactive and Giardia FBPA inh inactive.
`Cc1nc(Nc2ccccc2)sc1-c1ccccc1` gave LmPK inhibitor inactive, TbPYK inhibitor inactive, RE007 growth inh 35µM and Giardia FBPA inh inactive.
Screening O=C(NCCc1ccc(Cl)cc1)c1cccn1-c1nnc(N2CCCC2)s1 returned TbPYK inhibitor inactive[15.4 µM].
For CC(Cc1ccc(O)cc1)NCC(O)c1ccc(O)c(O)c1 (stereo not given) the results were TbPYK inhibitor inactive and RE007 growth inh inactive.
COc1ccc(C(=O)NCC23C=CC(O2)C2C(=O)N(Cc4ccccc4)C(=O)C23)cc1 (stereo not given) was read as LmPK inhibitor inactive, TbPYK inhibitor inactive, RE007 growth inh 25µM and Giardia FBPA inh inactive.
For O=C1CC(Sc2nnnn2-c2ccccc2)C(=O)N1c1cccc(Cl)c1 (stereo not given) the results were LmPK inhibitor inactive, TbPYK inhibitor inconclusive, RE007 growth inh 7.1µM and Giardia FBPA inh inactive.
Cc1cnc(C(=O)Nc2ccccc2-n2cccc2)cn1 was read as LmPK inhibitor inactive, TbPYK inhibitor inactive, RE007 growth inh inactive and Giardia FBPA inh inactive.
`COCCn1c(=O)cnc2cnc(N3CCNCC3)nc21` gave TbPYK inhibitor inactive and Giardia FBPA inh inactive.
O=C(Nc1ccc(F)cc1)[C@H](CSCc1ccccc1)N1Cc2ccccc2C1=O was read as TbPYK inhibitor inactive.
COc1ccccc1/C=N/Nc1nccnc1Cl was read as LmPK inhibitor 16µM, TbPYK inhibitor inactive, RE007 growth inh inactive and Giardia FBPA inh inactive.
`COc1cccc(/C=N/n2c(-c3n[nH]c4c3CCC4)n[nH]c2=S)c1O` gave LmPK inhibitor inactive, TbPYK inhibitor inconclusive, RE007 growth inh inactive and Giardia FBPA inh inactive.
For O=C(N/N=C/c1ccc(N2CCOCC2)cc1)c1ccccn1 the results were LmPK inhibitor inconclusive, TbPYK inhibitor inactive, RE007 growth inh inactive and Giardia FBPA inh inactive.
For NS(=O)(=O)c1ccc(N/N=C/c2ccc(O)c(O)c2O)c([N+](=O)[O-])c1 the results were LmPK inhibitor inactive, TbPYK inhibitor inactive, RE007 growth inh inactive and Giardia FBPA inh 7.92µM.
Screening Cc1c(N)nc([C@@H](CC(N)=O)NC[C@H](N)C(N)=O)nc1C(=O)N[C@H](C(=O)N[C@@H](C)[C@@H](O)[C@@H](C)C(=O)N[C@H](C(=O)NCCc1nc(-c2nc(C(=O)NCCCN[C@H](C)c3ccccc3)cs2)cs1)[C@H](C)O)[C@@H](O[C@H]1O[C@@H](CO)[C@H](O)[C@@H](O)[C@H]1O[C@H]1O[C@@H](CO)[C@@H](O)[C@H](OC(N)=O)[C@H]1O)c1cnc[nH]1 returned TbPYK inhibitor inactive.
N/C(=N\OC(=O)c1cccs1)c1ccccc1 was read as LmPK inhibitor 13µM, TbPYK inhibitor inconclusive, RE007 growth inh inconclusive and Giardia FBPA inh inactive.
For Cc1ccccc1-n1c([C@@H]2C[C@H]2c2ccccc2)n[nH]c1=S the results were LmPK inhibitor 11µM, TbPYK inhibitor inconclusive, RE007 growth inh inactive and Giardia FBPA inh inactive.
Screening COc1cccc(NC(=O)Cn2c(=O)n(CCCCC(=O)NCc3ccccc3Cl)c(=O)c3ccccc32)c1 returned TbPYK inhibitor inactive.
For O=C(O)CN1C(=O)/C(=C/c2ccc(SCc3ccccc3)o2)SC1=S the results were LmPK inhibitor inactive, TbPYK inhibitor inactive, RE007 growth inh inactive and Giardia FBPA inh 20µM.
Screening Cc1cc(C)cc(N2C(=O)CC(Sc3ccccc3C(=O)O)C2=O)c1 (stereo not given) returned LmPK inhibitor inactive, TbPYK inhibitor inactive, RE007 growth inh 11µM and Giardia FBPA inh inactive.
`Cc1cccc(N2CC(c3nc4ccc(C)cc4[nH]3)CC2=O)c1` (stereo not given) gave TbPYK inhibitor inactive.
CC[n+]1c(C)sc2c3ccsc3ccc21 was read as LmPK inhibitor inactive, TbPYK inhibitor 4µM, RE007 growth inh inactive and Giardia FBPA inh inactive.
Screening Cc1cccc(CN2C(=O)c3ccccc3S(=O)(=O)c3ccc(C(=O)OCC4CCCO4)cc32)c1 (stereo not given) returned TbPYK inhibitor inactive.
`Cc1ccc(C)c(-n2c(-c3ccncc3)n[nH]c2=S)c1` gave LmPK inhibitor 20µM, TbPYK inhibitor inconclusive, RE007 growth inh inactive and Giardia FBPA inh inconclusive.
